# Results reported in PubChem BioAssay AID1159580 (chemical genetic matrix, 2015).
# “And” between values parts separate entries of the source, which are not always exact repeats. Equal values may be shown once. About 2,000 (36%) of roughly 5,500 compounds were called active. Roughly 18% stayed inconclusive and do not appear here. Some of the results follow. Values without a mark were called inactive. No stated cut-off is given here; in the data, active means normalized growth mostly below about 0.91 (no sharp cut-off); inconclusive means no clear call, values can overlap the other calls; inactive means mostly above about 0.92.
# Test: chemical genetic growth profiling, strain panel (AID 1159580);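 further: tested at 20 µM; growth read once vehicle control cultures reached saturation at 30 °C; 1 = growth at the plate median or of vehicle wells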
# Conditions: S. cerevisiae deletion strains, growth OD
smiles,measurement,setting,value
COc1cc(O)c(C(C)=O)c(OC)c1,normalized growth,"locus YAL013W, strain DEP1, stronger effect = lower value",1.02
same,normalized growth,"locus YAL021C, strain ccr4, stronger effect = lower value",1.01
same,normalized growth,"locus YAL026C, strain drs2, stronger effect = lower value",0.968
same,normalized growth,"locus YAL030W, strain snc1, stronger effect = lower value",1
same,normalized growth,"locus YBL061C, strain skt5, stronger effect = lower value",0.992
same,normalized growth,"locus YBR009C, strain hhf1, stronger effect = lower value",0.957
same,normalized growth,"locus YBR021W, strain FUR4, stronger effect = lower value",1.02
same,normalized growth,"locus YBR023C, strain chs3, stronger effect = lower value",0.995
same,normalized growth,"locus YBR171W, strain sec66, stronger effect = lower value",0.993
same,normalized growth,"locus YBR229C, strain ROT2, stronger effect = lower value",1.01
same,normalized growth,"locus YBR231C, strain swc5, stronger effect = lower value",0.994
same,normalized growth,"locus YBR279W, strain paf1, stronger effect = lower value",1
same,normalized growth,"locus YCL011C, strain gbp2, stronger effect = lower value",0.99
same,normalized growth,"locus YCL016C, strain dcc1, stronger effect = lower value",1.01
same,normalized growth,"locus YCL029C, strain bik1, stronger effect = lower value",1.01
same,normalized growth,"locus YCL061C, strain MRC1, stronger effect = lower value",0.965
same,normalized growth,"locus YCL069W, strain vba3, stronger effect = lower value",1
same,normalized growth,"locus YCR088W, strain abp1, stronger effect = lower value",0.993
same,normalized growth,"locus YDL005C, strain med2, stronger effect = lower value",1.03
same,normalized growth,"locus YDL035C, strain GPR1, stronger effect = lower value",1.04
same,normalized growth,"locus YDL040C, strain nat1, stronger effect = lower value",0.999
same,normalized growth,"locus YDL074C, strain BRE1, stronger effect = lower value",1.04
same,normalized growth,"locus YDL101C, strain DUN1, stronger effect = lower value",1.01
same,normalized growth,"locus YDL134C, strain PPH21, stronger effect = lower value",0.999
same,normalized growth,"locus YDL185W, strain tfp1, stronger effect = lower value",0.992
same,normalized growth,"locus YDL192W, strain arf1, stronger effect = lower value",1.01
same,normalized growth,"locus YDR001C, strain nth1, stronger effect = lower value",0.996
same,normalized growth,"locus YDR069C, strain doa4, stronger effect = lower value",1.03
same,normalized growth,"locus YDR101C, strain arx1, stronger effect = lower value",1
same,normalized growth,"locus YDR137W, strain rgp1, stronger effect = lower value",1.03
same,normalized growth,"locus YDR150W, strain NUM1, stronger effect = lower value",0.982
same,normalized growth,"locus YDR159W, strain sac3, stronger effect = lower value",0.936
same,normalized growth,"locus YDR162C, strain NBP2, stronger effect = lower value",1.05
same,normalized growth,"locus YDR195W, strain ref2",1.16 [resistant] (active)
same,normalized growth,"locus YDR297W, strain sur2, stronger effect = lower value",1.01
same,normalized growth,"locus YDR318W, strain mcm21, stronger effect = lower value",1
same,normalized growth,"locus YDR334W, strain swr1, stronger effect = lower value",1
same,normalized growth,"locus YDR335W, strain msn5, stronger effect = lower value",1.01
same,normalized growth,"locus YDR388W, stronger effect = lower value",1
same,normalized growth,"locus YDR392W, strain spt3, stronger effect = lower value",0.842
same,normalized growth,"locus YDR502C, strain sam2, stronger effect = lower value",0.983
same,normalized growth,"locus YEL003W, strain gim4, stronger effect = lower value",0.984
same,normalized growth,"locus YEL037C, strain rad23, stronger effect = lower value",0.998
same,normalized growth,"locus YEL061C, strain CIN8 (second series), stronger effect = lower value",1
same,normalized growth,"locus YEL061C, strain CIN8, stronger effect = lower value",1.01
same,normalized growth,"locus YER015W, strain faa2, stronger effect = lower value",1.01
same,normalized growth,"locus YER016W, strain bim1, stronger effect = lower value",1
same,normalized growth,"locus YER110C, stronger effect = lower value",0.982
same,normalized growth,"locus YER111C, strain swi4, stronger effect = lower value",1
same,normalized growth,"locus YER155C, strain BEM2 (second series), stronger effect = lower value",0.8 (active)
same,normalized growth,"locus YER155C, strain BEM2, stronger effect = lower value",1.01
same,normalized growth,"locus YER167W, strain BCK2, stronger effect = lower value",1.01
same,normalized growth,"locus YFR010W, strain ubp6, stronger effect = lower value",0.999
same,normalized growth,"locus YGL078C, strain dbp3, stronger effect = lower value",0.991
same,normalized growth,"locus YGL086W, strain mad1, stronger effect = lower value",0.988
same,normalized growth,"locus YGL167C, strain pmr1, stronger effect = lower value",1.01
same,normalized growth,"locus YGL173C, strain kem1, stronger effect = lower value",0.988
same,normalized growth,"locus YGL227W, strain vid30, stronger effect = lower value",0.997
same,normalized growth,"locus YGL240W, strain doc1, stronger effect = lower value",0.916
same,normalized growth,"locus YGL248W, strain PDE1, stronger effect = lower value",0.996
same,normalized growth,"locus YGL253W, strain hxk2, stronger effect = lower value",0.984
same,normalized growth,"locus YGR078C, strain PAC10, stronger effect = lower value",0.989
same,normalized growth,"locus YGR135W, strain pre9, stronger effect = lower value",0.957
same,normalized growth,"locus YGR252W, strain gcn5, stronger effect = lower value",0.921
same,normalized growth,"locus YHR013C, strain ard1, stronger effect = lower value",1.01
same,normalized growth,"locus YHR027C, strain rpn1, stronger effect = lower value",1.01
same,normalized growth,"locus YHR030C, strain SLT2, stronger effect = lower value",1.01 and 0.966
same,normalized growth,"locus YHR079C, strain IRE1 (second series), stronger effect = lower value",1
same,normalized growth,"locus YHR079C, strain IRE1, stronger effect = lower value",0.965
same,normalized growth,"locus YHR094C, strain hxt1, stronger effect = lower value",0.993
same,normalized growth,"locus YHR129C, strain ARP1, stronger effect = lower value",1.02
same,normalized growth,"locus YHR142W, strain chs7, stronger effect = lower value",0.929
same,normalized growth,"locus YHR200W, strain rpn10, stronger effect = lower value",0.98
same,normalized growth,"locus YIL066C, strain RNR3, stronger effect = lower value",1.02
same,normalized growth,"locus YIL073C, strain SPO22, stronger effect = lower value",0.967
same,normalized growth,"locus YIL125W, strain kgd1, stronger effect = lower value",1
same,normalized growth,"locus YIR030C, strain dcg1, stronger effect = lower value",0.997
same,normalized growth,"locus YJL092W, strain hpr5, stronger effect = lower value",0.992
same,normalized growth,"locus YJL095W, strain BCK1 (second series), stronger effect = lower value",0.996
same,normalized growth,"locus YJL095W, strain BCK1, stronger effect = lower value",1.02 and 0.967
same,normalized growth,"locus YJL115W, strain asf1, stronger effect = lower value",1.01
same,normalized growth,"locus YJL129C, strain trk1, stronger effect = lower value",0.995
same,normalized growth,"locus YJL134W, strain LCB3, stronger effect = lower value",1
same,normalized growth,"locus YJL154C, strain vps35, stronger effect = lower value",1.01
same,normalized growth,"locus YJL164C, strain tpk1, stronger effect = lower value",0.976
same,normalized growth,"locus YJL166W, strain qcr8, stronger effect = lower value",0.978
same,normalized growth,"locus YJL168C, strain set2, stronger effect = lower value",0.993
same,normalized growth,"locus YJL187C, strain SWE1 (second series), stronger effect = lower value",1.01
same,normalized growth,"locus YJL187C, strain SWE1, stronger effect = lower value",1
same,normalized growth,"locus YJR066W, strain TOR1, stronger effect = lower value",0.89
same,normalized growth,"locus YKL009W, strain mrt4, stronger effect = lower value",1.02
same,normalized growth,"locus YKL068W, stronger effect = lower value",0.99
same,normalized growth,"locus YKL085W, strain MDH1 (second series), stronger effect = lower value",1.01
same,normalized growth,"locus YKL085W, strain MDH1, stronger effect = lower value",1.01
same,normalized growth,"locus YKL160W, strain elf1, stronger effect = lower value",0.986
same,normalized growth,"locus YKL190W, strain CNB1, stronger effect = lower value",1.01
same,normalized growth,"locus YKR001C, strain vps1, stronger effect = lower value",0.998
same,normalized growth,"locus YKR026C, strain gcn3, stronger effect = lower value",0.994
same,normalized growth,"locus YKR091W, strain srl3, stronger effect = lower value",0.998
same,normalized growth,"locus YLL001W, strain dnm1, stronger effect = lower value",0.992
same,normalized growth,"locus YLL026W, stronger effect = lower value",0.992
same,normalized growth,"locus YLL041C, strain sdh2, stronger effect = lower value",0.998
same,normalized growth,"locus YLR027C, strain aat2, stronger effect = lower value",0.987
same,normalized growth,"locus YLR039C, strain RIC1, stronger effect = lower value",1.1
same,normalized growth,"locus YLR058C, strain SHM2, stronger effect = lower value",1.02
same,normalized growth,"locus YLR102C, strain apc9, stronger effect = lower value",0.992
same,normalized growth,"locus YLR113W, strain HOG1, stronger effect = lower value",0.955
same,normalized growth,"locus YLR221C, strain rsa3, stronger effect = lower value",0.971
same,normalized growth,"locus YLR258W, strain gsy2, stronger effect = lower value",0.982
same,normalized growth,"locus YLR262C, strain YPT6 (second series), stronger effect = lower value",1.01
same,normalized growth,"locus YLR262C, strain YPT6, stronger effect = lower value",1.15
same,normalized growth,"locus YLR268W, strain sec22, stronger effect = lower value",1.01
same,normalized growth,"locus YLR320W, strain mms22, stronger effect = lower value",0.972
same,normalized growth,"locus YLR330W, strain CHS5, stronger effect = lower value",1.01
same,normalized growth,"locus YLR342W, strain FKS1, stronger effect = lower value",1.01
same,normalized growth,"locus YLR357W, strain rsc2, stronger effect = lower value",1.01
same,normalized growth,"locus YLR370C, strain arc18, stronger effect = lower value",1
same,normalized growth,"locus YLR371W, strain rom2, stronger effect = lower value",0.975
same,normalized growth,"locus YLR384C, strain iki3, stronger effect = lower value",1.01
same,normalized growth,"locus YLR418C, strain cdc73, stronger effect = lower value",0.998
same,normalized growth,"locus YML016C, strain PPZ1, stronger effect = lower value",1
same,normalized growth,"locus YML032C, strain rad52, stronger effect = lower value",1.01
same,normalized growth,"locus YML120C, strain ndi1, stronger effect = lower value",0.99
same,normalized growth,"locus YML124C, strain tub3, stronger effect = lower value",0.988
same,normalized growth,"locus YMR058W, strain fet3, stronger effect = lower value",0.972
same,normalized growth,"locus YMR078C, strain ctf18, stronger effect = lower value",0.98
same,normalized growth,"locus YMR125W, strain sto1, stronger effect = lower value",1.06
same,normalized growth,"locus YMR129W, stronger effect = lower value",1.01
same,normalized growth,"locus YMR205C, strain PFK2, stronger effect = lower value",1
same,normalized growth,"locus YMR223W, strain ubp8, stronger effect = lower value",0.989
same,normalized growth,"locus YMR231W, strain pep5, stronger effect = lower value",1.02
same,normalized growth,"locus YMR307W, strain GAS1, stronger effect = lower value",1.02
same,normalized growth,"locus YNL067W, strain RPL9B, stronger effect = lower value",1
same,normalized growth,"locus YNL071W, strain lat1, stronger effect = lower value",0.985
same,normalized growth,"locus YNL128W, strain TEP1, stronger effect = lower value",1.03
same,normalized growth,"locus YNL153C, strain GIM3, stronger effect = lower value",1.02
same,normalized growth,"locus YNL183C, strain NPR1, stronger effect = lower value",0.918
same,normalized growth,"locus YNL209W, strain ssb2, stronger effect = lower value",1
same,normalized growth,"locus YNL233W, strain BNI4, stronger effect = lower value",1.03
same,normalized growth,"locus YNL248C, strain rpa49, stronger effect = lower value",0.969
same,normalized growth,"locus YNL250W, strain rad50, stronger effect = lower value",0.99
same,normalized growth,"locus YNL271C, strain bni1, stronger effect = lower value",0.985
same,normalized growth,"locus YNL298W, strain CLA4, stronger effect = lower value",1
same,normalized growth,"locus YNL307C, strain MCK1, stronger effect = lower value",0.978
same,normalized growth,"locus YNL322C, strain KRE1 (second series), stronger effect = lower value",1.01
same,normalized growth,"locus YNR049C, strain mso1, stronger effect = lower value",1.01
same,normalized growth,"locus YNR052C, strain pop2, stronger effect = lower value",0.988
same,normalized growth,"locus YOL006C, strain TOP1, stronger effect = lower value",1.06
same,normalized growth,"locus YOL012C, strain htz1",0.925
same,normalized growth,"locus YOL147C, strain pex11, stronger effect = lower value",1
same,normalized growth,"locus YOR001W, strain rrp6, stronger effect = lower value",0.959
same,normalized growth,"locus YOR061W, strain CKA2, stronger effect = lower value",1.03
same,normalized growth,"locus YOR069W, strain VPS5, stronger effect = lower value",1
same,normalized growth,"locus YOR070C, strain gyp1, stronger effect = lower value",0.998
same,normalized growth,"locus YOR080W, strain dia2, stronger effect = lower value",1.01
same,normalized growth,"locus YOR083W, strain WHI5, stronger effect = lower value",0.965
same,normalized growth,"locus YOR106W, strain vam3, stronger effect = lower value",0.972
same,normalized growth,"locus YOR136W, strain idh2, stronger effect = lower value",1
same,normalized growth,"locus YOR144C, strain elg1, stronger effect = lower value",0.999
same,normalized growth,"locus YOR184W, strain ser1, stronger effect = lower value",1.03
same,normalized growth,"locus YOR231W, strain MKK1, stronger effect = lower value",0.956
same,normalized growth,"locus YOR265W, strain rbl2, stronger effect = lower value",0.989
same,normalized growth,"locus YOR270C, strain vph1, stronger effect = lower value",0.915
same,normalized growth,"locus YOR290C, strain snf2, stronger effect = lower value",0.95
same,normalized growth,"locus YOR316C, strain cot1, stronger effect = lower value",0.995
same,normalized growth,"locus YPL051W, strain arl3, stronger effect = lower value",0.966
same,normalized growth,"locus YPL078C, strain atp4, stronger effect = lower value",0.954
same,normalized growth,"locus YPL106C, strain sse1, stronger effect = lower value",0.982
same,normalized growth,"locus YPL240C, strain hsp82, stronger effect = lower value",1
same,normalized growth,"locus YPL256C, strain CLN2, stronger effect = lower value",0.978
same,normalized growth,"locus YPR119W, strain clb2, stronger effect = lower value",0.988
same,normalized growth,"locus YPR141C, strain kar3, stronger effect = lower value",0.993
same,normalized growth,"locus YPR163C, strain tif3, stronger effect = lower value",0.986
same,normalized growth,"locus YPR167C, strain met16, stronger effect = lower value",0.991
same,normalized growth,"strain wtn01, stronger effect = lower value",0.991
